Data: PubChem BioAssay (NCATS)
Records with an inconclusive call do not appear. Unmarked numbers belong to inactive results. Calls come from the whole dose curve; as a rule, active = well fitted curve in the direction sought with a large enough effect; inconclusive = small, poorly fitted or top-dose-only effect, or another doubt; inactive = no such curve, though single readings can be large or run the other way. Where a SMILES comes first, the peptide text is derived from it. Bridges are numbered along the chain shown (N, C = ends). [ ]: non-standard residue; d: D form. hArg = N=C(N)NCCCC[C@H](N)C(=O)O; Mpa = O=C(O)CCS

Assay: qHTS Assay for Identifying Gametocytocidal Compounds (AID 743244);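 note: actives lower the fluorescent signal which means gametocytes are killed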
Settings: P. falciparum 3D7 stage III-V gametocytes, alamarBlue, 72 h; max response: active compounds read low
Outline: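 Compounds are pinned into medium, gametocytes (stage III–V, 3D7, 20,000 cells/well) added, and plates held 72 h at 37 °C in 5% CO2. AlamarBlue follows for 24 h before fluorescence reading.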
% is set by controls: 0 for no effect and ±100 for the full control effect.

SMILES | max response [%]
CC(=O)NCc1c(I)c(NC(C)=O)c(I)c(C(=O)O)c1I | 12.1
CC(=O)N(CC(O)CO)c1c(I)c(C(=O)NCC(O)CO)c(I)c(C(=O)NCC(O)CO)c1I (configuration not stated) | -11.4
NS(=O)(=O)c1cc2c(cc1C(F)(F)F)NCNS2(=O)=O | -4.2
CCOC(N)=O | -2.14
CC1(C)[C@@H](OC(=O)CCC(=O)O)CC[C@]2(C)[C@H]3C(=O)C=C4[C@@H]5C[C@@](C)(C(=O)O)CC[C@]5(C)CC[C@@]4(C)[C@]3(C)CC[C@@H]12 | -6.25
CCOC(=O)OC(C)OC(=O)[C@@H]1N2C(=O)[C@@H](NC(=O)[C@H](N)c3ccccc3)[C@H]2SC1(C)C (some centres not stated) | 15.8
O=C1c2ccccc2S(=O)(=O)N1CCCCN1CCN(c2ncccn2)CC1 | -4.4
O=C(O)c1ccc[n+]([O-])c1 | -6.63
O=c1[nH]cnc2nc[nH]c12 | -7.32
CN(C/C=C/C#CC(C)(C)C)Cc1cccc2ccccc12 | -1.43
CC(C)C[C@@H](N)C(=O)O | -9.37
CCOC(=O)[C@H](CCc1ccccc1)N[C@@H](C)C(=O)N1CCC[C@H]1C(=O)O | -2.72
CCCCCCCC(=O)OCC(O)CO (configuration not stated) | 0.163
NC(=O)c1ccc([N+](=O)[O-])cc1Cl | -9.98
CC1CCN(CCCC(=O)c2ccc(F)cc2)CC1 | 1.92
CCCCC1(COC(=O)CCC(=O)O)C(=O)N(c2ccccc2)N(c2ccccc2)C1=O | 1.1
CNc1c2c(nn1C)CCCC2 | 6.79
O=C(Cn1ccnc1[N+](=O)[O-])NCc1ccccc1 | -2.89
NS(=O)(=O)c1cc(-c2nn[nH]n2)c(NCc2cccs2)cc1Cl | 54.3

SMILES | max response [%]
CO[C@@]1(NC(=O)C(C(=O)O)c2ccc(O)cc2)C(=O)N2C(C(=O)O)=C(CSc3nnnn3C)CO[C@@H]21 (some centres not stated) | 2.23
C=CCSCC1Nc2cc(Cl)c(S(N)(=O)=O)cc2S(=O)(=O)N1 (configuration not stated) | 15.7
CC(C)CCCC(C)CCCC(C)CCCCC(C)CCCC(C)CCCC(C)C (configuration not stated) | 5.26
CN(C(=O)c1c(O)c2ccccc2n(C)c1=O)c1ccccc1 | -2.29
CC[C@]12CCCN3CCc4c(n(c5ccccc45)[C@@](O)(C(=O)OC)C1)[C@@H]32 | 13.2
O=C(O)CCCc1ccccc1 | 13.9
N[C@@H](Cc1ccc(O)cc1)C(=O)O | 0.124
C[C@H]1COc2c(C3(N)CC3)c(F)cc3c(=O)c(C(=O)O)cn1c23 | -1.28
CCN(CC)CCOC(=O)C(c1ccccc1)c1ccccc1 | -5.96
NC(=O)NS(=O)(=O)c1ccc(N)cc1 | 3.95
NC(=O)CC[C@@H](N)C(=O)O | -2.82
Nc1ncnc(Nc2ccccc2)n1 | -1.5
COc1ccc(C(=O)NCc2ccc(OCCN(C)C)cc2)cc1OC | 7.72
C[C@@H]1O[C@@H](OC[C@H]2O[C@@H](Oc3c(-c4ccc(O)c(O)c4)oc4cc(O)cc(O)c4c3=O)[C@H](O)[C@@H](O)[C@@H]2O)[C@H](O)[C@H](O)[C@H]1O | 3.71
OC(CCN1CCCC1)(c1ccccc1)C1CCCCC1 (configuration not stated) | 3.62
NC(=O)[C@@H]1CSSCCC(=O)N[C@@H](CCCCN=C(N)N)C(=O)NCC(=O)N[C@@H](CC(=O)O)C(=O)N[C@@H](Cc2c[nH]c3ccccc23)C(=O)N2CCC[C@H]2C(=O)N1 ([Mpa][hArg]GDWPC-NH2; disulfide 1-7) | 6.22
C/C=C/C(=O)N(CC)c1ccccc1C | 21.1
O=C(O)[C@@H]1[C@H]2C[C@H]3c4[nH]c5ccccc5c4CCN3C[C@@H]2CC[C@@H]1O | -6.8
